Among the data in PubChem BioAssay AID1851 (National Center for Advancing Translational Sciences (NCATS), 2009) are AC50 and activity, negative = inhibition values, retold here.

In all, about 16,000 compounds went through this assay and about 2,600 (16%) were called active. Not shown: some 20% with an inconclusive outcome. The list is a sample of the results. Unmarked numbers belong to inactive results. Calls follow the shape of the dose curve; as a rule, active = well fitted curve in the direction sought with a large enough effect; inconclusive = small, poorly fitted or top-dose-only effect, or effect the other way; inactive = no such curve, though single readings can be large or run the other way.
% is scaled to controls: 0 for no effect and ±100 for the full control effect.

For the experiment, the target named is Cytochrome P450 2D6 (Homo sapiens) (UniProt P10635). As to the kind of experiment: Cytochrome panel assay with activity outcomes. The conditions noted are these: recombinant CYP, pro-luciferin dealkylation, luminescence, p450-cyp2d6; series mostly up to 57.1 µM.
Chain of Cytochrome P450 2D6 (Homo sapiens) (P10635 whole entry, looked up): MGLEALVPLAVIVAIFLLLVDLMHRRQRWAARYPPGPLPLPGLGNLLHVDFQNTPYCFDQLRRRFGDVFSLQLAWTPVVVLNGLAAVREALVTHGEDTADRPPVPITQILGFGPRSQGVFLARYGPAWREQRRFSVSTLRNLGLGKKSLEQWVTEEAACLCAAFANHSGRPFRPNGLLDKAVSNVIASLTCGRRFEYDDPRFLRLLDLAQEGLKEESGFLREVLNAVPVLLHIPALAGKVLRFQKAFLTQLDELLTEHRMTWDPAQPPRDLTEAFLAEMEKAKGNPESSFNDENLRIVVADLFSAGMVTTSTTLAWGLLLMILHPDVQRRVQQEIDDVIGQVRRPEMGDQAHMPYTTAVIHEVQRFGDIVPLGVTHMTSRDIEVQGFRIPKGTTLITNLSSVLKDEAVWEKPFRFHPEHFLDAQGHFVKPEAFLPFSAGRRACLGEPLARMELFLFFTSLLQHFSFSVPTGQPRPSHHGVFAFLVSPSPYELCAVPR
Turning to `Cc1ccc(SCc2nnc(NC(=O)c3ccccc3)s2)cc1`, the AC50 – broadly, the concentration at which the activity in the assay is half-maximal – was “inactive”.

Take `CO[C@H]1COC(=O)[C@@H](C)COC(=O)[C@@H](Cc2ccccc2)NC(=O)C/C=C\[C@H]1C`: the activity, negative = inhibition was 0.386% [at 11.4 µM]. Turning to `O=C(NCc1ccccc1)c1ccc(Cl)cc1[N+](=O)[O-]`, the AC50 entry was “inactive”. On to `CCN(CC)C(=O)c1cc2cc([N+](=O)[O-])ccc2s1`, for which the AC50 result is “inactive”. Turning to `Cc1cc2ccccc2n1CCNC(=O)c1ccccc1`, the AC50 is 2.51 µM (active). With `N[C@@H](Cc1cc(-c2ccc(Cl)cc2Cl)cc(CP(=O)(O)O)c1O)C(=O)O`, the AC50 entry was “inactive”. Same read-out and setting: the same measure for `CN1CCN(c2ncncc2-c2ccccc2Cl)CC1`: 12.6 µM (active); for `Cn1c(=O)n(C)c2cc(S(=O)(=O)O)ccc21`: “inactive”; for `COC(=O)c1[nH]c2cc(OC)ccc2c1NC(=O)c1ccc2c(c1)OCO2`: 22.4 µM (active).

As for `CNc1ncnc2ccc(-c3ccccc3C#N)cc12`, the AC50 result was “inactive”. Still for that read-out and setting: the same measure for `O=C(Cc1ccccc1)N/N=C/C=C/c1cccc([N+](=O)[O-])c1`: “inactive”. On the same count and under the same terms, to `O=C(N/N=C/c1cccc(OC2CSC2)c1)c1ccccc1O` belongs “inactive”; to `O=C(CSCc1ccc(Cl)cc1)Nc1nccs1`, 5.62 µM (active); to `Cc1ccc(Nc2c([N+](=O)[O-])ccc3c2=NC2(CCCCC2)N=3)cc1`, 25.1 µM (active).

Consider `O=C(O)c1cc(N=Nc2ccc([N+](=O)[O-])cc2)ccc1O`, for which the activity, negative = inhibition was -8.54% [at 11.4 µM]. On the same count and under the same terms, to `CC1=NNC(=S)NCCCN2CCN(CCCNC(=S)NN=C(C)C=NNC(=S)NCCCN3CCN(CCCNC(=S)NN=C1)CC3)CC2` belongs -0.261% [at 11.4 µM]; to `N=C(N)SCC(=O)O`, -6.02% [at 11.4 µM]. With `CN1c2ccccc2C(O)=C(C(=O)Nc2ccccc2)S1(=O)=O`, the AC50 result was “inactive”.

Take `Cn1c(=O)c2c(nc(NCCNc3nc4c(c(=O)n(C)c(=O)n4C)n3C)n2C)n(C)c1=O`: the activity, negative = inhibition is 14.2% [at 11.4 µM]. Consider `CCOC(=O)CCCNC(=O)c1cncc(Br)c1`, for which the AC50 entry was “inactive”.

For `C/C(=N\N=C1\NC(=O)CC(C(=O)O)S1)c1cccs1` (centres undefined), the AC50 result is “inactive”. Same read-out and setting: to `O=C(N/N=C/c1cccc(Oc2ccccc2)c1)c1cccc(Br)c1` belongs “inactive”; to `O=C(/C=C\c1ccc(O)c(O)c1)O[C@@H]1C[C@](O)(C(=O)O)C[C@@H](O)[C@@H]1O`, “inactive”. Regarding `CS(=O)(=O)N1CCC[C@@]2(CCN(C(c3ccccc3)c3ccccc3)C2)C1`, the half-maximal activity concentration (AC50) was 3.98 µM (active).

`Cc1sc(NC(=O)c2ccccc2)c(C(=O)NCCN(C)C)c1C`: the AC50 is 14.1 µM (active). For the compound `CC(=O)OC[C@@H]1O[C@@H](O/N=C2/C[C@@H](O)[C@@H](O)[C@@H]3[C@@H]4C(=O)N(C5CCCCC5)C(=O)[C@H]4CC[C@H]23)[C@H](OC(C)=O)[C@H](OC(C)=O)[C@@H]1OC(C)=O`, the AC50 was 3.98 µM (active). Same read-out and setting: the same measure for `CN(CCC#N)C(=O)c1ccc(CNS(=O)(=O)c2ccc(F)cc2)cc1`: 28.2 µM (active).

`O=C(NC1(C(F)(F)F)C(=O)Nc2c1c(=O)[nH]c(=O)n2-c1ccc(F)cc1)c1cccnc1` (centres undefined): the AC50 result was “inactive”. In the case of `CC(C)NC(=O)N1CCC2(CC1)CCN(S(C)(=O)=O)CC2`, the AC50 was 15.8 µM (active).

With `O=C(Nc1cccnc1Cl)C1c2ccccc2Oc2ccccc21`, the AC50 entry was “inactive”.

As to `COCC(=O)N1CCC2(CC1)CCN(C(=O)Nc1cccc(F)c1)CC2`, the AC50 result was “inactive”. Regarding `COC(=O)c1ccc(C(=O)OC)c(NC(=O)CSCc2ccc(Br)cc2)c1`, the AC50 entry was “inactive”.

For the compound `COC(=O)[C@@]1(Cc2ccccc2)[C@H]2c3cc(C(=O)N4CCCC4)n(Cc4c(CO)[nH]cc(C)c4=O)c3C[C@H]2CN1C(=O)c1ccccc1`, the half-maximal activity concentration (AC50) was 12.6 µM (active). Still for that read-out and setting: the same measure for `Cc1ccccc1-c1cncnc1NCc1cccs1`: 12.6 µM (active); for `Cc1cc(NC(=O)CSc2nc3ccsc3c(=O)n2Cc2ccccn2)n[nH]1`: “inactive”. In the case of `CC(=O)NN1C(=O)c2ccc(Oc3ccc([N+](=O)[O-])cc3)cc2C1=O`, the AC50 result was “inactive”. Take `CN[C@@H]1[C@H](O[C@@H]2O[C@H](CO)[C@@H](N)[C@H](O)[C@@H]2O)O[C@H]2C[C@@H](N)[C@@H](O[C@H]3[C@@H](O)[C@H](O)[C@H](N)C[C@@H]3N)O[C@H]2[C@H]1O`: the activity, negative = inhibition is 5.28% [at 25.6 µM].

With `COc1ccccc1N1CCN(c2nc3c(C)cccn3c(=O)c2C=O)CC1`, the AC50 result is “inactive”. On to `O=C(CNC(=O)c1ccccn1)N/N=C/c1ccccc1`, for which the AC50 entry was “inactive”. Turning to `CCCCCCCCCCCCCCC/C=C\[C@H](O)[C@@H](NC(=O)CCCCCCCCCCCCC)OC` (tested in a mixture with another compound), the AC50 entry was “inactive”.

Turning to `CN(C)c1ccc(N=C/C=C2\N(C)c3ccccc3C2(C)C)cc1`, the AC50 is 2.24 µM (active). On the same count and under the same terms, to `O=C(NCc1ccccc1)C(c1ccc(F)cc1)N(Cc1ccco1)C(=O)c1ccccn1` (centres undefined) belongs “inactive”; to `Clc1ccc(Cl)c(OCc2cc(-c3ccccc3Cl)on2)c1`, “inactive”. The same measure, in the same setting: to `CCN(CC)c1nc(Nc2ccccc2)nc(Oc2ccc(C(=O)OC)cc2)n1` belongs “inactive”; to `COc1cc(OC)cc(C(=O)NC(=S)Nc2ccc(Cl)c(C(=O)O)c2)c1`, “inactive”; to `Cc1ccc(C2/C(=C(/O)c3ccccc3)C(=O)C(=O)N2CCN2CCOCC2)o1` (centres undefined), “inactive”. Turning to `O[C@@H]1[C@@H](OCc2ccccc2)OC[C@H](O)[C@@H]1O`, the activity, negative = inhibition is 0.194% [at 11.4 µM]. Still for that read-out and setting: the same measure for `CC(=O)C[C@H](O)[C@@H](NC(=O)OC(C)(C)C)C(C)C`: -3.21% [at 11.4 µM]. For the compound `CN(C)CCCO[C@H]1[C@H]([C@H](O)CO)O[C@H]2OC(C)(C)O[C@@H]21`, the AC50 entry was “inactive”. The same measure, in the same setting: to `Cc1nc2ncnn2c(C)c1CCC(=O)NCCC1=CCCCC1` belongs “inactive”. Still for that read-out and setting: to `N#CCCn1c(=O)c(-c2cccs2)nc2cnc(OCc3ccccc3)nc21` belongs “inactive”; to `CCCNC(=O)c1c(C)cc(=O)oc1C`, “inactive”.

Consider `CN1CCCC2(CCN(C(=O)c3cccn3C)CC2)C1`, for which the AC50 entry is “inactive”. With `COc1cc(/C=N/NC(N)=O)c(Br)cc1OCC(=O)Nc1ccccc1C`, the AC50 entry is “inactive”. Same read-out and setting: to `Cc1ccc(S(=O)(=O)N2CCN(C(=O)CN3CCN(C)CC3)C2)cc1` belongs “inactive”. For `C/C(CC/C(C)=N/O)=N/O`, the activity, negative = inhibition was 8.85% [at 11.4 µM]. `Cn1cccc1C(=O)N1CCC2(CC1)CN(c1ccccn1)C2`: the AC50 result was “inactive”.

With `CN(N=O)c1ccc(/C=C\c2ccnc3ccccc23)cc1`, the activity, negative = inhibition was -11% [at 11.4 µM].

Consider `O=S(=O)(c1cccc2c(I)cccc12)N1CCCNCC1`, for which the AC50 was 10 µM (active). The same measure, in the same setting: the same measure for `C/C(=N\N1CCN(C2c3ccccc3-c3ccccc32)CC1)c1ccncc1`: 0.178 µM (active); for `c1cncc(-c2ccc3ncnc(NC4CCNCC4)c3c2)c1`: “inactive”. Still for that read-out and setting: the same measure for `O=C1Nc2cc(Cl)c(Cl)cc2N(O)N1c1ccc(Cl)c(Cl)c1`: “inactive”; for `O=C(Nc1cc2ccccc2oc1=O)C1CCCCC1`: “inactive”. As to `CCn1c2ccccc2c2cnc(N=CN(C)C)c(C#N)c21`, the AC50 is 1.41 µM (active).

As to `CC(=O)c1cc(NC(=O)c2cccc(C(F)(F)F)c2)c(=O)oc1/C=C/N(C)C`, the AC50 entry is “inactive”. As to `C=C[C@H](N)CCC(=O)O`, the AC50 entry was “inactive”. As to `CC(C)NC(=O)N1CCC2(CC1)CCN(C(=O)c1ccco1)CC2`, the AC50 entry is “inactive”. `CCNC(=O)C/C(C)=N/NC(=O)C12CC3CC(CC(C3)C1)C2`: the AC50 result was “inactive”. On the same count and under the same terms, the same measure for `CCOc1ncnc2c1oc1nc(CC(C)C)c3c(c12)CC(C)(C)OC3`: “inactive”; for `CCOC(=O)CSC1=C(C#N)C(c2sccc2C)CC(=O)N1` (centres undefined): “inactive”; for `CN1CCN(C(=O)c2ccc3c(=O)n4c(nc3c2)CCCCC4)CC1`: “inactive”. Same read-out and setting: the same measure for `COc1ccc(N2CC(C(=O)OCC(=O)c3cccc(OC)c3)CC2=O)cc1` (centres undefined): “inactive”.

As to `C[C@@]12C[C@H](O)[C@@H]3[C@H](CCC4=CC(=O)CC[C@]43C)[C@H]1CC[C@@H]2c1csc(N)n1`, the activity, negative = inhibition is -10.6% [at 11.4 µM].

Turning to `CN(C)CCOC(=O)c1ccc(N)cc1`, the activity, negative = inhibition was 11.9% [at 11.4 µM]. On to `CN(C)c1ncc2nc(-c3ccccc3)c(=O)n(C3CC3)c2n1`, for which the AC50 entry was “inactive”. Still for that read-out and setting: to `CC(=O)N1CCC2(CCCN(C(=O)Nc3cccc(F)c3)C2)CC1` belongs “inactive”; to `CC1(C)CCC(C)(C)c2cc(C(=O)Nc3ccc(C(=O)O)cc3)ccc21`, “inactive”. Still for that read-out and setting: the same measure for `Cc1sc(NC(=O)/C=C/c2ccc(C(C)C)cc2)c(C#N)c1C`: “inactive”. On the same count and under the same terms, the same measure for `Cn1cccc1C(=O)N1CCC2(CCCN(Cc3ccncc3)C2)CC1`: 7.94 µM (active); for `COC(=O)[C@@]1(Cc2ccc(F)cc2)[C@H]2c3cc(C(=O)N4CCCC4)n(Cc4ccccn4)c3C[C@H]2CN1C(=O)c1ccccc1`: “inactive”; for `COC(=O)[C@@]1(Cc2ccc(F)cc2)[C@H]2c3cc(C(=O)N4CCCC4)n(CCc4ccc(O)c(O)c4)c3C[C@H]2CN1C(=O)c1ccccc1`: 12.6 µM (active). On to `O=C1OCCC=C1[C@@H](O)CCc1ccccc1`, for which the activity, negative = inhibition is -2.43% [at 11.4 µM].

As for `COc1ccc(-c2nn(-c3ccccc3)cc2/C=N/NC(=O)c2ccc(Br)o2)cc1`, the AC50 entry is “inactive”. `Cc1cc(NC(=O)c2nn(C)c(C)c2[N+](=O)[O-])no1`: the AC50 result was “inactive”.

Turning to `CCCS(=O)(=O)N1CCCC(C(=O)NCCCN2CCN(c3cccc(Cl)c3)CC2)C1` (centres undefined), the AC50 is 5.62 µM (active). The same measure, in the same setting: the same measure for `COCCNc1ncnc2ccc(-c3ccc(C(=O)N(C)C)cc3)cc12`: “inactive”; for `CC(C)Cn1c(C(C)C)nc([N+](=O)[O-])c1S(=O)(=O)c1ccc(F)cc1`: “inactive”; for `CC(=O)NNc1nc2ccccc2s1`: “inactive”. Take `Cc1cccc(N(C)S(=O)(=O)c2ccc3[nH]c(=O)c(=O)[nH]c3c2)c1`: the AC50 result is “inactive”.
